Screening results: PubChem BioAssay, National Center for Advancing Translational Sciences (NCATS)
Most compounds without a hit are left out; they make up all but 9.3% or so of the library.
ELG1 genotoxic – induces genotoxicity in HEK293T cells with luciferase-tagged ELG1; HEK293T ELG1-luciferase reporter, luminescence, 16 h; Potency, µM (doses to about 46 µM), without a hit: top-dose activity change, positive = activation, most hits filed as activators; 330,000 compounds, 1.3% hits; further: % of control where 0% means no effect; nearly all actives have a fitted effect of over 60% in size
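DMSO vehicle served as control against compound-treated ELG1-luciferase HEK293T cells; exposure lasted 16 hr at 37 °C and 5% CO2, followed by ONE-Glo luminescence detection after 30 min.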
NPC1 promoter act – activators of NPC1 promoter; Potency, µM (highest dose often 9.22 µM), for inactives: top-dose activation, hits mostly activators; 320,000 compounds, 2.4% hits; AID 485313; Huh7 NPC1 promoter luciferase reporter, 24 h; further: % of control where 0% means no effect; nearly all actives have a fitted effect of over 60% in size
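In 1536-well qHTS, Huh7 cells harboring an NPC1 promoter–luciferase construct received compound for 24 h; activation was quantified by luminescence following luciferase reagent addition.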
SMN2 splice enh – enhancers of SMN2 splice variant expression; HEK293 SMN2-luciferase splicing reporter, luminescence, 30-36 h; Potency, µM (highest dose often 46.1 µM), without a hit: at the highest dose activity change, positive = activation, actives largely listed as activators; 210,000 compounds, 2.8% hits; further: % of control where 0% means no effect; nearly all actives have a fitted effect of over 55% in size
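qHTS luciferase splicing reporter: luminescence rises when SMN2 exon 7 is included in transfected HEK293 cells. Compound exposure lasted 30-36 h at 37C, with 4.5 mM final sodium butyrate as control, followed by a ONE-Glo read.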
ELG1 DNA repair – ELG1-dependent DNA repair inhibition; 330,000 compounds, 2.3% hits; HEK293T ELG1-luciferase reporter, luminescence, 16 h; DNA damage induced by 5-fluorouridine; AID 504467; Potency, µM (series often up to 46.1 µM), inactives show at the highest dose activity change, negative = inhibition, actives largely listed as inhibitors; further: on the % scale 0 is the no-effect control and ±100 the full control effect; nearly all actives have a fitted effect of over 55% in size
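Step one: seed 2,000 cells per well. Step two: pin-transfer compound or DMSO alongside 5-fluorouridine. Step three: incubate 16 hr, 37 °C, 5% CO2. Step four: add ONE-Glo, wait 30 min, read luminescence.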
FLuc modulator – counter-screen for miR-21 project: firefly luciferase inhibitors or activators. AID 588342. purified FLuc, Km substrates, luminescence inhibition. Potency, µM (doses to about 57.5 µM), for the others: at the top dose activity change, negative = inhibition, hits mostly inhibitors. P08659. 360,000 compounds, 6.9% hits;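 further: plate controls were vehicle for no effect and reference inhibitor for full effect; nearly all actives have a fitted effect of over 55% in size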
Target sequence (P08659 whole entry, looked up): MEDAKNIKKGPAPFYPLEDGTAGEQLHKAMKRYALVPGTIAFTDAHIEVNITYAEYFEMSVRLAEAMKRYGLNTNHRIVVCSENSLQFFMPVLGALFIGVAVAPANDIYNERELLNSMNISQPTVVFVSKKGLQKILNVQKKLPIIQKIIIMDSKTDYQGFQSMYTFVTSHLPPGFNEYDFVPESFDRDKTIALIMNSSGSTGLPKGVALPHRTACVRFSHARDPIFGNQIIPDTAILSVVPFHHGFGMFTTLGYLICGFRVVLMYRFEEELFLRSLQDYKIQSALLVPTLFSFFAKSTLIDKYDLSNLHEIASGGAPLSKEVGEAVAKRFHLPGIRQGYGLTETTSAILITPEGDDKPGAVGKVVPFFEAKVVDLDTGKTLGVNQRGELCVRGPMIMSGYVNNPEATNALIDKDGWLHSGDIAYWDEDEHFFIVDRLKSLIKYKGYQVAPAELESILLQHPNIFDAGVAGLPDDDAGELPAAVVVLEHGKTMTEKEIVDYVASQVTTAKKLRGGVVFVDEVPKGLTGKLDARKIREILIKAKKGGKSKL
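Purified P. pyralis luciferase (10nM final) with 10uM D-luciferin and 10uM ATP (Km levels) in 50mM Tris acetate pH 7.5, 10mM Mg acetate, 0.01% Tween-20, 0.05% BSA; qHTS 6-point titration, ~60 µM downward; luminescence read.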
Rab9 prom act – Rab9 promoter activation; Potency, µM (top dose mostly 9.22 µM), for inactives: top-dose activation, negative = inhibition, actives largely listed as activators; 320,000 compounds, 2.8% hits; Huh7 Rab9 promoter-luciferase reporter, luminescence, 24 h; further: % of control where 0% means no effect; nearly all actives have a fitted effect of over 60% in size
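Quantitative HTS format; Huh7 Rab9-luciferase reporter cells (1500/well) receive compound 2 h post-plating, incubate 24 h at 37 °C, then get luciferase reagent for 10 min before luminescence reading.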
* hit, by the source's call; ? = inconclusive; · = not tested or not shown; [ ] = dose if it differs, or a comment. The call rests on the fitted dose curve; in most records, active means well fitted curve in the direction sought with a large enough effect; inconclusive means small, poorly fitted or top-dose-only effect, or another doubt; inactive means no such curve, though single readings can be large; an effect the other way counts as inactive or inconclusive. Potency means the concentration at half of the fitted maximal effect.

SMILES	ELG1 genotoxic	NPC1 promoter act	SMN2 splice enh	ELG1 DNA repair	FLuc modulator	Rab9 prom act
Clc1ccc(-c2nc(NCCN3CCOCC3)c3ccccc3n2)cc1	1%	1%	10%	-24%	-16%	-2%
O=C(CSc1nc2ccccc2[nH]1)c1ccc(Cl)s1	25%	18%	·	?	?	15%
CCCOc1ccc(C2=NNC(=O)CC2)cc1	16%	16%	?	?	?	20%
CCCCCCCn1ccc(O)c(CC(=O)OC)c1=O	5%	-7%	-6%	-2%	2%	-6%
CCCCC(=O)Nc1nnc(-c2ccc(OC)cc2)s1	6%	27%	?	?	?	27%
Cc1ccc(C(=O)c2sc3nsc(C)c3c2N)cc1	0.58µM*	1.1µM*	10µM*	?	1.7µM*	2.8µM*
CC1CCN(C(=O)CN(CCc2ccccc2)S(C)(=O)=O)CC1	-2%	1%	-13%	-3%	0%	-3%
COc1cc(SC)ccc1C(=O)Nc1ccc2c(c1)CCC2	?	4µM*	·	?	2.1µM*	4µM*
Cc1ccc(Nc2nc(CSc3nnc(-c4ccccc4)n3C)cs2)cc1	?	?	?	?	1.2µM*	?
COc1cccc2sc(Nc3nc(-c4ccccn4)cs3)nc12	9%	21%	·	?	12µM*	?
FC(F)Oc1ccc(NC(=S)NC2CCCCCCC2)cc1	-12%	23%	·	19%	19µM*	28%
CCN(Cc1ccncc1)C(=O)c1ccco1	1%	-1%	·	4%	-5%	-5%
CCOC(=O)c1cc2oc(C)cc2n1CC(=O)OC1CCCCC1	?	-7%	11%	-10%	3%	1%
c1ccc(-c2ncc(CSc3nncn3-c3ccccc3)s2)cc1	0%	1%	-55%	-1%	0%	1%
CNc1ccc(/C=C/C(=O)c2ccc3c(c2)OCCO3)cc1[N+](=O)[O-]	?	2%	-8%	5%	6µM*	-7%
CCOC(=O)c1oc2cc(OCC(N)=O)ccc2c(=O)c1-c1ccc(OC)c(OC)c1	1%	0%	6%	2%	-2%	1%
CCOC(=O)c1sc(NC(=O)c2cccs2)cc1C	2.1µM*	1.4µM*	14µM*	?	1.2µM*	1.8µM*
CC(=O)CSc1cc(C)nc2c(-c3ccccc3)c(C)nn12	5%	-2%	·	17%	-1%	-8%
CCOc1cccc(C(=O)Nc2cccc(-c3nnc(-c4ccccc4)o3)c2)c1	-9%	1%	-15%	9.2µM*	6.7µM*	6%
Cc1ccc(S(=O)(=O)NCCC(C)C)cc1[N+](=O)[O-]	1%	-2%	-4%	16%	-1%	-4%
CCOC(=O)C1CCN(S(=O)(=O)c2ccc3c(c2)CC(C)N3C(=O)C2CC2)CC1 (configuration not stated)	-7%[9.26 µM]	-9%	·	-6%	-1%	-9%
Fc1ccc(F)c(C2=NNC(=Nc3ccccc3F)SC2)c1	?	?	-22%	?	12µM*	30%
CCOC(=O)C1CCN(C(=O)CNC(=O)c2nn(-c3ccc(OC)c(OC)c3)c(=O)c3ccccc23)CC1	-2%	13%	·	4%	4.8µM*	17%
Oc1oc(-c2ccccc2)nc1/C=N/c1nccs1	2%	2%	?	?	12µM*	12%
CC(=O)Nc1ccc(S(=O)(=O)Nc2ccc3c(c2)OCCO3)cc1Cl	-4%	-7%	·	?	-1%	-18%
SMILES	ELG1 genotoxic	NPC1 promoter act	SMN2 splice enh	ELG1 DNA repair	FLuc modulator	Rab9 prom act
CC(C)Cn1c(N)c(C(=O)CSc2ccc3c(c2)OCCO3)c(=O)n(C)c1=O	-8%	-16%	-58%	7.3µM*	5%	-26%
CCc1ccc(NC(=O)C(=O)N/N=C(\C)CC(=O)Nc2ccc(OC)cc2)cc1	6%	0%	1%	?	?	-1%
O=C(O)c1ccc(N/N=C/c2ccc(-c3cc(Cl)ccc3Cl)o2)cc1	?	?	·	?	9.5µM*	?
O=[N+]([O-])c1cccc(-c2nc(-c3ccncc3)no2)c1	?	?	17%	?	?	?
Cc1ccc(N/N=C/c2ccc3c(c2)OCCO3)cc1Cl	?	12%	20µM*	?	24µM*	4%
CCCNC(=S)NNC(=O)c1cc(C2CC2)nc2ccccc12	0%	-3%	·	-3%	21µM*	5%
CCOC(=O)c1[nH]n(-c2ccc(Cl)cc2)c(=O)c1C	-5%	-2%	2%	-7%	4%	-4%
O=C(Nc1ccccc1F)Nc1cccc2ccc(O)cc12	0%	19%	·	13µM*	17µM*	?
O=C(O)CC(c1ccccc1)c1ccccc1	2%	-4%	-7%	-14%	2%	8%
Cc1cccc(N2CCN(c3ccc4cc(S(=O)(=O)N5CCCCC5)ccc4n3)CC2C)c1 (configuration not stated)	3%	-20%	·	-4%	0%	-26%
COc1ccc(S(=O)(=O)Nc2ccc3c(c2)OCO3)cc1OC	8%	1%	5%	12%	-13%	-5%
CCOc1ccc(-c2cc(CCCC(=O)N3CCN(c4ccc(OC)cc4)CC3)no2)cc1	0%	0%	-36%	-23%	?	-1%
CN(C)S(=O)(=O)c1cccc(NC(=O)COc2ccc(S(=O)(=O)N3CCOCC3)cc2Cl)c1	-1%	·	·	2%	·	·
O=C(C1=NN[C@@H]2C(=O)N(c3ccccc3C(F)(F)F)C(=O)[C@H]12)C(c1ccccc1)c1ccccc1	2%	-3%	9%	18%	8%	1%
CN(Cc1ccccc1)c1nc2c(c(=O)[nH]c(=O)n2C)n1Cc1ccccc1Cl	0%	-2%	-5%	?	2%	-10%
C(=C\c1ccccc1)/C=N/Nc1nc2ccccc2[nH]1	18µM*	3.2µM*	·	?	3.8µM*	4.5µM*
O=C(Nc1ccc(Cl)cc1)C1CCCCN1S(=O)(=O)c1ccccc1 (configuration not stated)	1%	·	·	0%	·	·
CC1CCCCN1C(=O)CSc1nnc(-c2ccco2)o1 (configuration not stated)	21µM*	1.8µM*	·	?	15µM*	2µM*
N#CCCNS(=O)(=O)c1ccc(C(=O)OCCCOC(=O)c2ccc(S(=O)(=O)NCCC#N)cc2)cc1	-12%	16%	·	-2%	1.2µM*	11%
c1ccc(OCc2nc3ccccc3s2)cc1	?	2.5µM*	13µM*	?	3.4µM*	2.8µM*
COc1ccc(/C(N)=N/OC(=O)c2ccco2)cc1	0.46µM*	0.5µM*	6.3µM*	?	0.95µM*	0.35µM*
